Test results: the supplement of paper PMC3545927
The other results are listed elsewhere or left out. How many sequences the whole screen found active is unknown.

Target: furin, P09958
Test: furin cleavage Z-score vs untreated control; higher = more cleavage, active = 3.5 or more, inactive = 1 or less, 8 variable residues between constant flanks
Procedure, shortened: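 To give the cleavage Z-score, log read counts were set against furin-free reactions, lowess-adjusted and scaled by median absolute deviation. These counts came from PCR adapter-tagged, sequenced DNA released when purified furin cut 8-mer peptides fused to a cDNA oligonucleotide and held on magnetic beads by their N-terminus. Digests were 0.01 ml, 1:10 enzyme:substrate, in 50 mM HEPES pH 7.5 with CaCl2 and NaCl, for 7.5, 15 or 30 min.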

Chain of furin, P09958 (P09958 whole entry): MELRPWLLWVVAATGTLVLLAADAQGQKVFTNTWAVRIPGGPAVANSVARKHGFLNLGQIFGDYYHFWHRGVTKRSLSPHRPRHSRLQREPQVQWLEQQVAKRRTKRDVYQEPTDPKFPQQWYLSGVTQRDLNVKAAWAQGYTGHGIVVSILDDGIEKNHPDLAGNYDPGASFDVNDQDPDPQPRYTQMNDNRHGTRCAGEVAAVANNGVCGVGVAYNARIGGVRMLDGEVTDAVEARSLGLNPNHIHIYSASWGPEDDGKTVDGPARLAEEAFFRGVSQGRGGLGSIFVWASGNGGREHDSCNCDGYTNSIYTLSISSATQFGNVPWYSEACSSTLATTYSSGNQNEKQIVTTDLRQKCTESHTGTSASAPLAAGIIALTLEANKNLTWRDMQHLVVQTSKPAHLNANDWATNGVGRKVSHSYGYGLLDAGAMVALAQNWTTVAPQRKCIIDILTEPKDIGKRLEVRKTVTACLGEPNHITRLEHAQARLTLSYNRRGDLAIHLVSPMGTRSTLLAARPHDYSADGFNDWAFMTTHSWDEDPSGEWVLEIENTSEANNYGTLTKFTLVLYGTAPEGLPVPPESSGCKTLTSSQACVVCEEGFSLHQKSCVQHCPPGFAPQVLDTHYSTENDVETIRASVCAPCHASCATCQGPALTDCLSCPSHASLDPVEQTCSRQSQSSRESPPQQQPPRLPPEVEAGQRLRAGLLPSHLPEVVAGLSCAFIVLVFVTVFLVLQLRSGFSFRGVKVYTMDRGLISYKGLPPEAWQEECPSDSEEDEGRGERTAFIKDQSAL

B1: HC754 (peptide)
chain: CARGVAKAVDAGNASASA
furin cleavage Z-score (7.5 min): -0.917 (inactive)
furin cleavage Z-score (15 min): 0.591 (inactive)
furin cleavage Z-score (30 min): 0.29 (inactive)

B2: HC610 (peptide)
chain: CALWILQASLAGNASASA
furin cleavage Z-score (7.5 min): -0.000456 (inactive)
furin cleavage Z-score (15 min): 2.88
furin cleavage Z-score (30 min): 1.52

B3: HC887 (peptide)
chain: CADCNTCVTQAGNASASA
furin cleavage Z-score (7.5 min): 0.505 (inactive)
furin cleavage Z-score (15 min): -0.795 (inactive)
furin cleavage Z-score (30 min): -0.033 (inactive)

B4: HC2380 (peptide)
chain: CAEVPCHCPSAGNASASA
furin cleavage Z-score (7.5 min): -0.21 (inactive)
furin cleavage Z-score (15 min): 0.0658 (inactive)
furin cleavage Z-score (30 min): -0.42 (inactive)

B5: HC2573 (peptide)
chain: CASTPCSAHRAGNASASA
furin cleavage Z-score (7.5 min): 0.385 (inactive)
furin cleavage Z-score (15 min): 0.166 (inactive)
furin cleavage Z-score (30 min): 1.63

B6: FS-27 (peptide)
chain: CAGMGRVRRAAGNASASA
furin cleavage Z-score (7.5 min): 11.2 (active)
furin cleavage Z-score (15 min): 10.9 (active)
furin cleavage Z-score (30 min): 10 (active)

B7: FS-1181 (peptide)
chain: CAWLKRRKRAAGNASASA
furin cleavage Z-score (7.5 min): 11.7 (active)
furin cleavage Z-score (15 min): 10.8 (active)
furin cleavage Z-score (30 min): 7.39 (active)

B8: FS-268 (peptide)
chain: CALEGRVRRAAGNASASA
furin cleavage Z-score (7.5 min): 10.4 (active)
furin cleavage Z-score (15 min): 10.8 (active)
furin cleavage Z-score (30 min): 9.36 (active)

B9: FS-635 (peptide)
chain: CAYLNRYKRAAGNASASA
furin cleavage Z-score (7.5 min): 8.98 (active)
furin cleavage Z-score (15 min): 9.12 (active)
furin cleavage Z-score (30 min): 5.24 (active)

B10: HC1404 (peptide)
chain: CAVLKEVKAAAGNASASA
furin cleavage Z-score (7.5 min): -0.975 (inactive)
furin cleavage Z-score (15 min): 0.455 (inactive)
furin cleavage Z-score (30 min): -0.678 (inactive)

B11: HC705 (peptide)
chain: CATIASPKGPAGNASASA
furin cleavage Z-score (7.5 min): -0.242 (inactive)
furin cleavage Z-score (15 min): -0.653 (inactive)
furin cleavage Z-score (30 min): -1.2 (inactive)

B12: HC1631 (peptide)
chain: CACGKYLFNWAGNASASA
furin cleavage Z-score (7.5 min): -0.792 (inactive)
furin cleavage Z-score (15 min): -0.758 (inactive)
furin cleavage Z-score (30 min): -0.511 (inactive)
